# Test results reported in PubChem BioAssay AID588549 (Broad Institute, 2011).
# The campaign covered roughly 360,000 compounds. About 780 (0.22%) were called active. This is one part of a sample in which actives are shown more often than they occur. Values without a mark were called inactive. Cut-off read from the data, not from the text of the source: active = inhibition above about 8.5% (passing the limit was not always enough); inconclusive = no clear call, values can overlap the other calls.
# Tested on: Mycobacterium tuberculosis FadD28 fatty-acid-AMP ligase
# Assay: inhibitors of FadD28 bisubstrate probe binding, primary screen, biochemical, fluorescence polarization, single point (AID 588549)
# Conditions: at 12.5 µM, hits give high values
row,SMILES,inhibition
1,Cc1nn(C(C)CC(=O)O)c(C)c1C (stereo unspecified),-1.05%
2,COc1ccccc1CCCNC(=O)C1CCC(=O)N(CCN2CCOCC2)C1 (stereo unspecified),-0.246%
3,CC(C)CC(=O)Nc1nnc(S(=O)(=O)N(C)c2ccc(Cl)cc2)s1,19.6% (active)
4,COc1ccc(Br)cc1/C=N/Nc1ccc(S(=O)(=O)Nc2ccccc2C(=O)O)cc1[N+](=O)[O-],-1.21%
5,Cc1ccc(O)c(-c2cc(C(=O)Nc3c(C)n(C)n(-c4ccccc4)c3=O)[nH]n2)c1,-2.28%
6,CC(C(=O)Nc1ccc(F)c(F)c1F)N1CCCCCC1 (stereo unspecified),-6.4%
7,COc1cc(O)c2c(=O)c3c(O)c(O)ccc3oc2c1OC,-0.783%
8,COc1ccc(NC(=O)CN(C)C(=O)c2cccc(S(=O)(=O)N3CCN(c4ccccc4)CC3)c2)cc1,-1.23%
9,CCN(CC)C(=O)C1=C(C)N(Cc2ccc(F)cc2)C(=O)C(CC(=O)NC2CCCC2)C1 (stereo unspecified),-3.83%
10,CN(C(=O)C1CCN(c2ncnc3c2nc2n3CCCCC2)CC1)C1CCCCC1,-3.36%
11,CNS(=O)(=O)c1cnccc1N1CCN(c2cccc(C)c2)CC1,-0.922%
12,COc1cccc(/C=N/Nc2ccc(S(=O)(=O)Nc3ccccc3C(=O)O)cc2[N+](=O)[O-])c1O,35.4% (active)
13,COCCNC(=O)Nc1ccc2nc(-c3ccco3)c(-c3ccco3)nc2c1,20.8% (active)
14,Cc1ccc(NC(=O)C(c2ccccc2)N2CCN(C(=O)c3ccco3)CC2)cc1 (stereo unspecified),-0.809%
15,CCN(CC(=O)NCc1cccs1)C(=O)c1cccc(S(=O)(=O)Nc2ccccc2OC)c1,-3.38%
16,CS/C(=C\[N+](=O)[O-])Nc1ccc(C)cc1,2.23%
17,CCn1cc(/C=C(\NC(=O)c2ccc(C)cc2)C(=O)NCCN2CCOCC2)c2ccccc21,1.23%
18,COc1ccc(OC)c(S(=O)(=O)N(C)CC(=O)N2CCN(c3ccccc3)CC2)c1,-3.85%
19,Cc1ccc(S(=O)(=O)N2CCOCC2)cc1NC(=O)CSc1nnc(N)s1,1.4%
20,COc1c(O)cc2oc(-c3ccc(O)c(O)c3)cc(=O)c2c1O,13.9% (active)
21,CS(=O)(=O)N(Cc1ccccc1)c1ccc(C(=O)NN=C2CCCCCC2)cc1,-7.2%
22,O=S(=O)(Nc1ccc2nc(-c3ccco3)[nH]c2c1)c1ccccc1,-2.01%

row,SMILES,inhibition
1,Cc1nc(NC(=O)CN(C)S(=O)(=O)c2ccc(Cl)cc2)sc1C,0.291%
2,C=C1c2c(Cl)ccc(O)c2C(O)=C2C(=O)[C@]3(O)C(O)=C(C(N)=O)C(=O)[C@@H](N(C)C)[C@@H]3[C@@H](O)C12 (stereo partly specified),11.1% (active)
3,Cc1ccc(N2CCN(S(=O)(=O)N(C)C)CC2)cc1Cl,0.0335%
4,COc1ccc(N2C(=O)/C(=C/c3ccco3)C(=O)NC2=S)cc1,32.5% (active)
5,Cc1nn(C)c(Cl)c1CN1CCC(n2nccc2NC(=O)C2CCCC2)CC1,1.24%
6,CC1CCCC(C)N1C(=O)COC(=O)COc1ccccc1C#N (stereo unspecified),-1.75%
7,Cc1nnc(Nc2ccccc2F)s1,-1.11%
8,O=c1/c(=C/c2ccc(CNS(=O)(=O)c3ccccc3)o2)sc2n1CCN=2,-4.15%
9,Cc1cc(-c2ccc(C)c(S(=O)(=O)NC(C)Cc3ccco3)c2)on1 (stereo unspecified),-1.87%
10,CSc1ccc(CN2CCC2(C)C(=O)Nc2ccc(C)c(O)c2)cc1 (stereo unspecified),-2.96%
11,O=[N+]([O-])c1ccc(C=Nc2ccc(Cl)cc2Cl)s1,-1.01%
12,COc1ccc(C(=O)NCC2CCCO2)cc1S(=O)(=O)NCc1ccc(Cl)cc1 (stereo unspecified),-1.14%
13,O=c1c(F)cn(C2CCCO2)c(=O)n1Cc1ccccc1Cl (stereo unspecified),-2.45%
14,COc1ccccc1OCCC(=O)OCC(=O)NCc1ccccc1,-1.13%
15,COc1cccc2c(O)cc(=O)n(C)c12,-3.24%
16,COc1ccc(C(=O)c2c(C)c(CCC#N)n3ccccc23)c(OC)c1,-2.38%
17,CCOc1ccc(CN(C)C(=O)c2ccc(=O)[nH]c2)cc1,-0.407%
18,COc1cc(CCC(=O)N2CCN(c3ccccc3Cl)CC2)cc(OC)c1OC,67.4% (active)
19,Cc1ccc(S(=O)(=O)N2C[C@H]3C(=O)C[C@@H](c4cccc5ccccc45)N(S(=O)(=O)c4ccc(C)cc4)[C@H]3C[C@H]2c2ccc(Cl)cc2)cc1,-2.51%
20,COc1ccc(/C=C/CN2CCCC(C(=O)c3cc(F)ccc3F)C2)cc1 (stereo unspecified),-1.96%
21,O=C(COC(=O)c1cccc(Cl)c1)NC(=O)NCc1ccccc1,-1.95%
22,O=C(O)c1ccccc1N=N/C(=N/Nc1cc(S(=O)(=O)O)ccc1O)c1ccccc1,8.82% (active)

row,SMILES,inhibition
1,CN(C(=O)CN1C(=O)CCSc2ccc(S(=O)(=O)N3CCCC3)cc21)c1ccccc1,-0.827%
2,O=C1NC(=O)N(c2ccccc2)C(=O)/C1=C/c1ccc([N+](=O)[O-])s1,25.4% (active)
3,O=C(Cn1ccc([N+](=O)[O-])n1)NCc1cccs1,-2.06%
4,COc1cccc(OCC(O)CNC(=O)c2oc3c(C)c(C)ccc3c2C)c1 (stereo unspecified),-2.55%
5,Cc1sc2ncnc(SCC(=O)NC3CCS(=O)(=O)C3)c2c1C (stereo unspecified),-1.04%
6,COc1cccc(C(=O)Oc2cc(C)[nH]c(=O)c2[N+](=O)[O-])c1,-0.419%
7,COc1cc(C(O)c2nc(-c3cnn(C)c3)cs2)ccc1F (stereo unspecified),-2.58%
8,O=C(NCCc1ccco1)c1ccc(OCc2cn3ccccc3n2)cc1,-3.83%
9,OCc1ccc(-c2ccccc2)c(-c2ccccc2)c1,-0.325%
10,CC1(C)CC(=O)C=C(NCc2ccncc2)C1,1.4%
11,N#CCN(C(=O)COC(=O)C1CC2CCCC(C1)C2=O)c1ccccc1 (stereo unspecified),0.44%
12,COC(=O)c1ccc(CNC(=O)c2ccc(S(=O)(=O)N3CCCCCC3)cc2)cc1,1.15%
13,CCCC1C(c2ccccc2)C(C#N)(C#N)C2(C#N)CC1(N)NC2=O (stereo unspecified),-0.503%
14,CC(=O)Nc1ccc(S(=O)(=O)NCCC(=O)N2CCN(c3ccccc3Cl)CC2)cc1,-0.39%
15,COc1ccccc1CNC(=O)CSc1nc(=O)n(Cc2ccncc2)c2c1CCC2,-0.173%
16,COc1ccc(CCNC(=S)NC(=O)/C=C/c2ccc(C)cc2)cc1OC,-0.381%
17,CC12CCC(=O)N1C(C(=O)Nc1ccc(F)c(F)c1F)CS2 (stereo unspecified),-2.85%
18,O=C(COC(=O)CNS(=O)(=O)c1ccc(F)c(F)c1F)NC1CCCC1,-2.7%
19,O=C(CSc1n[nH]c(=O)n1-c1ccccc1)Nc1ccccc1C(F)(F)F,-1.05%
20,Cc1ccc(CNC(=O)CCNS(=O)(=O)c2cccc3nonc23)cc1,0.736%
21,COc1cccc(C(=O)N/N=C(\C)c2cccc(NC(=O)c3ccc(F)cc3)c2)c1OC,-4.93%
22,CCOc1c(Br)cc(/C=C2\C(=O)N(CCC#N)N=C2C)cc1OC,-4.34%
